This is an account of results in PubChem BioAssay (NCI).

Common to all, as to test: NCI-60 one-dose screen, 48 h (100 = growth as untreated, 0 = no growth, -100 = all killed)
Common to all, as to conditions: 10 µM unless noted

Experiment [1] relates to HCT-15 colon.
In experiment [2] the test system is HT29 colon.
Experiment [3] relates to SNB-75 CNS.
For experiment [4], the system named is SNB-19 CNS.
The test system of experiment [5] is U251 CNS.
The test system of experiment [6] is PC-3 prostate.
For experiment [7], the system named is SK-MEL-5 melanoma.
Experiment [8] deals with UACC-62 melanoma.
Experiment [9] has as its system LOX IMVI melanoma.
Experiment [10] concerns SK-MEL-28 melanoma.
The subject of experiment [11] is SK-MEL-2 melanoma.
Experiment [12] concerns EKVX NSCLC.
For experiment [13], the system named is SN12C renal.
For experiment [14], the system named is UO-31 renal.
Experiment [15] deals with TK-10 renal.
Experiment [16] has as its system ACHN renal.
Experiment [17] deals with CAKI-1 renal.
For experiment [18], the system named is A498 renal.
The test system of experiment [19] is CCRF-CEM leukemia.
Experiment [20] has as its system MOLT-4 leukemia.

Compounds without any hit were thinned out: in the full panel of roughly 83,000, 20% have a hit.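 Values shown are percent growth following 48 h exposure of cells in 96-well plates to a single concentration of compound; below 10 was considered active.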 A number with no mark means an inactive call. Activity calls are given as the source filed them.

With `O=C(C[n+]1cccc2ccccc21)c1ccc(O)c(O)c1`, the growth in experiment [1] was 20.8%; in [2], 40.7%; in experiment [3] it was 66%; in experiment [4], 74.5%; in [5], 91.1%; in experiment [6], 69.9%. Also, the growth is 82.7% in [7]; 69.7% in experiment [8]; 28.3% in experiment [9]; 84.7% in experiment [10]; 90.8% in [11]; 76.8% in experiment [12]. Also, the growth in [13] is 72.4%; in experiment [14], 50.6%; in experiment [15], 39%; in [16], 23.7%; in experiment [17], 83.6%; in experiment [18] it was 88.4%. Moreover, the growth in [19] is -13.8% (active); in experiment [20], 6.56% (active).

Turning to `COc1ccc(/C=C/c2nc(Nc3cccc(NC(C)=O)c3)c3ccccc3n2)cc1`, the growth in experiment [1] is 70.9%; in experiment [2] it was 85%; in [3], 90.5%; in experiment [4], 92.4%; in [5] it was 88.5%; in [6], 90%. The growth in experiment [7] is 87.5%; in [8] it was 44.2%; in experiment [9], 59.3%; in [10], 104%; in experiment [11] it was 91.9%; in experiment [12] it was 94.3%. For the same compound, the growth in experiment [13] was 89.1%; in [14], 68.3%; in experiment [15], 92.7%; in [16] it was 78.3%; in [17] it was 67.4%; in experiment [18], 9.66% (active). In addition, the growth in experiment [19] was 82.5%; in [20], 87%.

Take `C=CCn1c(-c2ccc(-c3nc4ccc(C)cc4[nH]3)cc2)n[nH]c1=S`: the growth in experiment [1] was 99.2%; in experiment [2], 105%; in [3], 104%; in experiment [4], 102%; in experiment [5] it was 101%; in experiment [6], 101%. The growth in experiment [7] was 89.5%; in experiment [8] it was 95.8%; in experiment [9] it was 98.3%; in experiment [10], 100%; in experiment [11], 112%; in experiment [12], 94.5%. Moreover, the growth is 96.4% in experiment [13]; 89.7% in [14]; 133% in experiment [15]; 99.6% in experiment [16]; 93.6% in [17]; 94.5% in experiment [18]. The results for the growth in experiment [19] and in experiment [20] were 87.3% and 96.9%, respectively.

Take `CCc1ccc(-c2cn3ccnc3c(-c3ccc4ncn(Cc5ccccc5)c4c3)n2)cc1`: the growth in [1] was 25.3%; in experiment [2] it was 31.2%; in experiment [3], 70.7%; in [4], 79.1%; in [5], 53.9%; in experiment [6], 49.6%. Also, the growth was 52.1% in experiment [7]; 75.1% in experiment [8]; 49.8% in experiment [9]; 80.9% in [10]; 85.2% in experiment [11]; 60.3% in [12]. Also, the growth in experiment [13] was 77.5%; in experiment [14] it was 42.2%; in [15], 84.5%; in experiment [16] it was 55.3%; in experiment [17], 52.1%; in experiment [18], 105%. Besides, the results for the growth in [19] and in experiment [20] were 50.3% and 45.8%, respectively.

With `C=C(C)[C@@H]1CC[C@]2(C(=O)N3CCN(C)CC3)CC[C@]3(C)[C@H](CC[C@@H]4[C@@]5(C)CC[C@H](O)C(C)(C)[C@@H]5CC[C@]43C)[C@@H]12`, the growth is -83.9% (active) in experiment [1]; -90.4% (active) in experiment [2]; -93.2% (active) in experiment [3]; -52% (active) in experiment [4]; -84.8% (active) in experiment [5]; -70.7% (active) in [6]. Besides, the growth in experiment [7] was -67.7% (active); in [8] it was -82.9% (active); in experiment [9], -80.9% (active); in experiment [10], -85.1% (active); in [11], 61.8%; in [12], 92.5%. In addition, the growth in [13] was -74.2% (active); in experiment [14], -86.1% (active); in experiment [15] it was -93.3% (active); in experiment [16], -92% (active); in experiment [17], -84% (active); in experiment [18], 98.7%. The results for the growth in experiment [19] and in experiment [20] were -36.6% (active) and -35.7% (active), respectively.

As for `COc1ccc(/C=C2\COc3ccc(-c4ccccc4)cc3C2=O)c(OC)c1`, the growth in experiment [1] is 84.3%; in experiment [2] it was 76.7%; in experiment [3], 65.5%; in experiment [4] it was 103%; in experiment [5] it was 84.6%; in experiment [6], 78.2%. Also, the growth in [7] is 81.2%; in experiment [8] it was 74.1%; in experiment [9] it was 79%; in [10] it was 108%; in experiment [11], 101%; in experiment [12] it was 161%. In addition, the growth in [13] was 83.8%; in experiment [14], 86.2%; in experiment [15] it was 94.8%; in experiment [16], 93%; in experiment [17] it was 116%; in experiment [18] it was 128%. Also, the growth in [19] was 71.2%; in [20] it was 57.9%.

For `CC1(C)NCCC[C@]2(C)[C@H]3CC[C@@H]4[C@H]5[C@H](C(=O)/C=C/c6ccco6)CC[C@]5(CO)CC[C@@]4(C)[C@]3(C)CC[C@@H]12`, the growth is 59.1% in [1]; 106% in experiment [2]; 83% in [3]; 94.2% in [4]; 82% in experiment [5]; 62.4% in experiment [6]. Besides, the growth was 93.4% in [7]; 87.8% in [8]; 74.8% in [9]; 104% in [10]; 117% in experiment [11]; 101% in experiment [12]. Also, the growth was 82.1% in experiment [13]; 67.3% in [14]; 9.01% (active) in experiment [15]; 99.6% in experiment [16]; 76.1% in experiment [17]; 74.6% in [19].

Consider `C=C(C)[C@@H]1CC[C@]2(C(=O)N3CCN(C)CC3)CC[C@]3(C)[C@H](CC[C@@H]4[C@@]5(C)C/C(=C/c6ccncc6)C(=O)C(C)(C)[C@@H]5CC[C@]43C)[C@@H]12`, for which the growth in experiment [1] is 35.8%; in experiment [2], 15.8%; in experiment [3], 87.9%; in experiment [4], 64.2%; in [5], 47%; in experiment [6], 23.7%. In addition, the growth was 59.8% in [7]; 71% in [8]; 55.9% in experiment [9]; 76.9% in experiment [10]; 64.6% in experiment [11]; 77.3% in experiment [12]. Moreover, the growth in experiment [13] is 47.1%; in experiment [14], 48%; in experiment [15], 89.4%; in experiment [16], 60.9%; in experiment [17], 71.1%; in experiment [19], 24.7%. In addition, the growth in experiment [20] was 3.16% (active).

For the compound `CN1CCN(C(=O)[C@]23CCC(C)(C)C[C@H]2C2=CC[C@@H]4[C@@]5(C)C/C(=C/c6ccncc6)C(=O)C(C)(C)[C@@H]5CC[C@@]4(C)[C@]2(C)CC3)CC1`, the growth is 36.3% in experiment [1]; 5.24% (active) in experiment [2]; 85.2% in [3]; 61.2% in experiment [4]; 44.8% in experiment [5]; 19.5% in experiment [6]. The growth was 54.3% in [7]; 61% in experiment [8]; 40.2% in experiment [9]; 74.7% in experiment [10]; 78.2% in experiment [11]; 80.2% in experiment [12]. Further, the growth is 49.9% in experiment [13]; 37.3% in [14]; 77.1% in experiment [15]; 65.1% in [16]; 75.4% in experiment [17]; 19.7% in [19]. Moreover, the growth in experiment [20] is 2.92% (active).

As to `COc1cc2oc(-c3cccc(C(=O)Nc4ccccc4)c3)cc(=O)c2c(O)c1OC`, the growth in experiment [1] is 92.8%; in experiment [2], 54.2%; in [3], 21.8%; in experiment [4] it was 57.7%; in experiment [5], 36.9%; in experiment [6], 71%. The growth in experiment [7] is 71.7%; in experiment [8], 38.9%; in experiment [9], 88.1%; in experiment [10] it was 87.4%; in experiment [11] it was 65%; in [12], 97.9%. In addition, the growth was 74.8% in [13]; 59.7% in experiment [14]; 60.8% in experiment [15]; 58% in experiment [16]; 48.9% in [17]; 100% in experiment [19]. For the same compound, in experiment [20], the growth is 99.7%.

Regarding `CCCCC[n+]1ccc(SCC(=O)N(C)c2ccc(Oc3ccccc3)cc2)c2ccccc21`, the growth in experiment [1] is 100%; in [2], 101%; in [3], 115%; in [4], 89.1%; in experiment [5], 95.8%; in experiment [6] it was 103%. For the same compound, the growth in experiment [7] was 95.2%; in [8], 75.4%; in [9], 102%; in experiment [10], 108%; in experiment [11] it was 106%; in [12], 114%. Besides, the growth in experiment [13] was 95.5%; in [14], 86.9%; in [15], 99.6%; in experiment [16], 107%; in experiment [17], 93.5%; in experiment [19] it was 85%. The growth in experiment [20] was 82%.

Regarding `Cc1nn(-c2ccccc2)c(Oc2c(Cl)cccc2Cl)c1/C=N/N=c1\sc2ccccc2n1C`, the growth in experiment [1] was 25.3%; in experiment [2], 33.7%; in experiment [3], 86.4%; in experiment [4] it was 49.7%; in [5], 28.5%; in experiment [6], 44.1%. Besides, the growth in experiment [7] is 20.2%; in experiment [8] it was 36.2%; in experiment [9], 26%; in experiment [10], 64.1%; in [11] it was 80%; in experiment [12], 77.9%. Further, the growth in experiment [13] is 59.1%; in experiment [14], 57.5%; in experiment [15] it was 85.7%; in experiment [16] it was 43.7%; in experiment [17] it was 36.4%; in experiment [19] it was 40.7%. Further, the growth in experiment [20] is 18.6%.

In the case of `O=C(/C(=C\c1ccc([N+](=O)[O-])cc1)S(=O)Cc1ccc(Cl)cc1)c1ccc(Cl)cc1` (configuration not stated), the growth in experiment [1] is 34.8%; in [2] it was 16.5%; in [3], 93%; in experiment [4] it was 71.6%; in [5], 53.6%; in [6], 66.9%. The growth in experiment [7] was 90.7%; in [8], 69.2%; in experiment [9], 40.5%; in [10], 86.8%; in [11], 94.6%; in [12], 98.5%. The growth in experiment [13] was 49.6%; in [14] it was 70.4%; in experiment [15] it was 91.9%; in experiment [16], 64.6%; in experiment [17], 83.8%; in experiment [19], 22%. Further, the growth in experiment [20] was 25.1%.
